PGK inhibitor – T. brucei PGK inhibition; PGK/GAPDH coupled, Kinase-Glo luminescence, 60 min; Potency, µM (highest dose often 57.5 µM), hits mostly inhibitors; 380,000 tested, 0.043% active; AID 602233; also: nearly all actives have a fitted effect of over 60% in size
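Luminescent ATP detection (Kinase-Glo Plus) follows a 60-minute room-temperature incubation, with wells lacking PGK as controls. Buffer: 100 mM TEA (pH 7.6), 5 mM MgCl2, 0.01% Tween-20. Coupling enzyme GAPDH (100 nM final) supplies unstable 1,3-BPG in-well.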
POLB inh – DNA polymerase beta (human) inhibition. 340,000 tested, 1.3% active. Pol beta primer extension/strand displacement, fluorescence kinetic. P06746. Potency, µM (series often up to 114 µM), usual class: inhibitors
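10 nM enzyme + cpd, 15 min RT; start with substrate 50 nM final; read 0 min and after 10 min RT. Corrected, normalized data; 4-parameter Hill curve fit.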
POLK inh – DNA polymerase kappa (human) inhibition. Q9UBT6. purified Pol kappa, fluorescent DNA synthesis assay, 10 min. 400,000 tested, 0.53% active. Potency, µM (titrated, usually from 107 µM), usual class: inhibitors
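Here, compound and 10 nM enzyme are combined for 15 min at room temperature; adding 50 nM substrate (final) starts DNA synthesis, tracked by fluorescence at 0 and 10 min against buffer-only wells.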
Pol iota inh – blocks human DNA polymerase iota activity. Q9UNA4. Pol iota fluorescent replication assay, 10 min. Potency, µM (series often up to 115 µM), hits mostly inhibitors. 390,000 tested, 1% active. AID 588590
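Fluorescent replication assay read twice, at 0 min and 10 min after adding 50 nM (final) substrate. Enzyme (10 nM) and compounds were first incubated 15 min at room temperature; enzyme-free buffer wells were negative controls.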
Pol eta inh – DNA polymerase eta (human) inhibition | Q9Y253 | recombinant Pol eta, fluorescent DNA replication assay | Potency, µM (series often up to 114 µM), most hits filed as inhibitors | 390,000 tested, 1.2% active | AID 588591
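Fluorescent replication assay: 50 nM final substrate added after a 15 min room-temperature compound preincubation with 10 nM enzyme. Signal taken at 0 min and again at 10 min.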
FEN1 inh – inhibitors of human flap endonuclease 1; 390,000 tested, 0.35% active; P39748; Potency, µM (highest dose often 114 µM), hits mostly inhibitors; Recombinant FEN1 flap cleavage, fluorescence, 15 min; also: nearly all actives have a fitted effect of over 65% in size
Target sequence (P39748 whole entry, looked up): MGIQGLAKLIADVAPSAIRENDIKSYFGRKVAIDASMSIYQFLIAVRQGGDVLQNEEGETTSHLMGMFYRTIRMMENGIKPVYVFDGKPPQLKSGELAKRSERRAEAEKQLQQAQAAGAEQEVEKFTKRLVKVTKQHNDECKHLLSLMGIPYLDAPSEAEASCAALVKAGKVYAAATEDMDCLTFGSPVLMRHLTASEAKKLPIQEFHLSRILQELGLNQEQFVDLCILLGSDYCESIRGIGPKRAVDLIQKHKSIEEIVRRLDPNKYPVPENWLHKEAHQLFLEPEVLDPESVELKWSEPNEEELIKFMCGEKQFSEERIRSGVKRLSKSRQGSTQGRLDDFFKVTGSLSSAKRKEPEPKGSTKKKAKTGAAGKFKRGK
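Quantitative HTS format: each compound was titrated, incubated with 10 nM nuclease for 15 min at room temperature, then challenged with flap substrate at 50 nM final. Signal change over 15 min gave concentration–effect curves.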
Large screens that a line does not name were inactive. This is a sample that favours compounds with a hit; in the whole collection about 2.4% have one here. Calls follow the shape of the dose curve; as a rule, active = well fitted curve in the direction sought with a large enough effect; inconclusive = small, poorly fitted or top-dose-only effect, or another doubt; inactive = no such curve, though single readings can be large; an effect the other way counts as inactive or inconclusive.

O=c1nc(/C=C/c2cc([N+](=O)[O-])ccc2Cl)cc(C(F)(F)F)[nH]1	Pol iota inh inconclusive, Pol eta inh 22µM
N=C1/C(=C/c2coc3ccccc3c2=O)C(=O)N=C2SC(c3ccco3)=NN12	POLK inh inconclusive, Pol iota inh inconclusive, Pol eta inh 3.2µM, FEN1 inh 32µM
COc1ccc(C(=O)c2ccccc2)c(O)c1	POLK inh inconclusive
CCN(CC)C(=O)CSc1nc2cc3c(cc2c(=O)n1Cc1ccc(C(=O)NCCc2ccc(OC)c(OC)c2)cc1)OCO3	none
COc1cc(/C=N/Nc2ccc(Cl)c(C(=O)O)c2)ccc1OC(=O)c1cccs1	POLB inh inconclusive, Pol eta inh 79µM
Cn1c(=O)c2[nH]c(N=NNc3ccccc3F)nc2n(C)c1=O	Pol iota inh 25µM
CCN(CC)C(=O)C1CCCN(C(=O)Nc2ccc3nsnc3c2)C1 (configuration not stated)	Pol iota inh 0.89µM, Pol eta inh inconclusive
CC(=O)c1ccc(NC(=O)CSc2nc3[nH]c(=O)cc(O)c3s2)cc1	none (no result: POLB inh)
CN(C)c1ccc(-c2nc(NC3CCNCC3)c3ccccc3n2)cc1	POLK inh 32µM (no result: PGK inhibitor, POLB inh, Pol iota inh, Pol eta inh, FEN1 inh)
C=CCN1C=C2C(=O)C(C)(OC(=O)CCC(=O)OC)C(=O)C(Br)=C2C=C1c1ccc(OC)cc1 (configuration not stated)	Pol iota inh inconclusive, Pol eta inh inconclusive
COCCCNC(=O)c1ccc(Cn2c(=O)c3ccccc3n(CC(=O)Nc3ccc(C)cc3C)c2=O)cc1	Pol iota inh inconclusive
NC(N)=NN=C(/C=C/c1ccc([N+](=O)[O-])o1)/C=C/c1ccc([N+](=O)[O-])o1	none (no result: PGK inhibitor, POLB inh, Pol iota inh, Pol eta inh, FEN1 inh)
O=c1cc(-c2ccccc2Cl)oc2cc(O)cc(O)c12	POLB inh inconclusive
C/C(=C1/C=Nc2ccccc21)c1ccc(N(C)C)cc1	FEN1 inh inconclusive (no result: PGK inhibitor, POLB inh, Pol eta inh)
COc1cc(/C=C2/CC/C(=C/c3ccc(O)c(OC)c3)C2=O)ccc1O	POLB inh 18µM, POLK inh inconclusive, Pol iota inh 40µM, Pol eta inh 35µM, FEN1 inh inconclusive
CCC1=C(c2ccc(C)cc2)S(=O)(=O)N=C1N1CCC(C(=O)Nc2ccccc2F)CC1	none (no result: PGK inhibitor, Pol eta inh)
C(=C\c1c[nH]c2ccccc12)/c1ccc2ccccc2n1	none (no result: PGK inhibitor, POLB inh, Pol eta inh)
COc1ccc(N2Cc3cccc(C(=O)Nc4ccc(C)c(C)c4)c3C2=O)cc1	POLB inh 11µM, Pol iota inh inconclusive
O=C1OC(c2ccc(F)cc2)=C/C1=C\c1ccc([N+](=O)[O-])o1	POLB inh 7.1µM (no result: PGK inhibitor, POLK inh, Pol iota inh, Pol eta inh, FEN1 inh)
Cc1c(C(=O)Nc2ccccc2)cn2c(nc3ccccc32)c1C#N	none
O=C(c1ccc2c(c1)OCCO2)N1CCN(c2nc(-c3cccs3)nc3ccccc23)CC1	none (no result: PGK inhibitor, POLB inh, Pol eta inh)
O=C1NC(=O)C(Cc2ccc(OCCN3COc4ccccc4C3=O)cc2)S1 (configuration not stated)	none (no result: PGK inhibitor, POLB inh, Pol iota inh, Pol eta inh, FEN1 inh)
O=C(CSc1nc2[nH]c(=O)cc(O)c2s1)Nc1nccs1	Pol eta inh inconclusive (no result: POLB inh)
C=C1CC[C@H](O)C/C1=C/C=C1\CCC[C@]2(C)C([C@H](C)CC[C@@H](O)C(C)(C)O)CC[C@@H]12 (some centres not stated)	none (no result: PGK inhibitor, POLB inh, Pol iota inh, Pol eta inh, FEN1 inh)
N=C1SC(c2ccccc2)C(=O)N1c1ncc(Cc2ccccc2Cl)s1 (configuration not stated)	POLB inh 17.8µM, POLK inh inconclusive, Pol iota inh inconclusive, Pol eta inh inconclusive
CC(C)Oc1ccc(CNS(=O)(=O)c2ccc3c(c2)C(C)(C)C(=O)N3C)cc1	none
O=C(CC1N=C2c3ccccc3N=C(SCc3ccc(Cl)cc3)N2C1=O)NCc1ccco1 (configuration not stated)	POLB inh inconclusive, POLK inh inconclusive, Pol iota inh inconclusive, Pol eta inh 79µM
Oc1cccc2c(CC(O)c3c[nH]c4ccccc34)ccnc12 (configuration not stated)	none (no result: PGK inhibitor, POLB inh, Pol eta inh)
COc1cc(/C=C/c2cc(C(F)(F)F)[nH]c(=O)n2)cc(OC)c1OC	Pol iota inh inconclusive
CCOC(=O)c1c(C)c(C(=O)NCc2ccco2)c(C)n1Cc1ccccc1	POLB inh 40µM, Pol iota inh inconclusive, Pol eta inh inconclusive
COc1ccc(C2CC(=O)N3CN(C4CCCCC4)CSC3=C2C#N)c(OC)c1 (configuration not stated)	Pol iota inh 7.9µM
Cc1ncc(CO)c2c1Oc1nc(-c3ccc(F)cc3)nc(SCc3ccc(F)cc3Cl)c1C2	POLB inh 50.1µM
Cc1cc(Cl)nc2nc(Cl)ccc12	none (no result: PGK inhibitor, POLB inh, Pol eta inh)
CN1C/C(=C/c2ccc(B(O)O)cc2)C(=O)/C(=C/c2ccc(B(O)O)cc2)C1	none (no result: PGK inhibitor, POLB inh, Pol iota inh, Pol eta inh, FEN1 inh)
COC1=CC(=O)C(C2CC(=O)c3c(O)cc(O)cc3O2)=CC1=O (configuration not stated)	POLK inh 32µM, Pol iota inh inconclusive, Pol eta inh inconclusive, FEN1 inh 50µM (no result: POLB inh)

Assay outcomes deposited in PubChem by National Center for Advancing Translational Sciences (NCATS).
